Drawing on paper PMC7862700, “An all-to-all approach to the identification of sequence-specific readers for epigenetic DNA modifications on cytosine”, this text covers binding signal for 1 sequence.

Common to all, as to assay: DAPPL (digital affinity profiling via proximity ligation, sequencing); 10 mM Tris-HCl pH 7.5, 50 mM NaCl, 1 mM DTT, 4% glycerol, room temperature, 30 min; GST-TFs on glutathione beads, 16-mer random dsDNA library, 0.1% formaldehyde crosslink after washing; high values mean tight binding
The target in one assay is T1, FEV (Homo sapiens, UniProt Q99581 1-238).
T1 sequence: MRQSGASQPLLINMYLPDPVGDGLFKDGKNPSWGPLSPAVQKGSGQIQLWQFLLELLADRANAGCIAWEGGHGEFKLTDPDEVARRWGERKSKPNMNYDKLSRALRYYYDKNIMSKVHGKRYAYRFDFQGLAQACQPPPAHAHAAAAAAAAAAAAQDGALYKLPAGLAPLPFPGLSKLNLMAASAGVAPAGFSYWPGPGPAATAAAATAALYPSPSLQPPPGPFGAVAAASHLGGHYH
The note with it: protein: recombinant; tags: N-terminal GST; dsDNA, one strand shown. In outline:
(§1)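 A tag-only sample was pooled with DNA-barcoded human transcription factors that had been expressed in yeast as GST fusions and captured on glutathione beads. The pools were incubated for 30 min at room temperature with 200 nmole of a random double-stranded 16-mer DNA library in Tris/NaCl/DTT/glycerol buffer, then washed, crosslinked with 0.1% formaldehyde, proximity-ligated (BsaI/T4 ligase, 1 h, 37 °C), PCR-amplified and sequenced on an Illumina NextSeq500. Binding signal is each hexamer's read frequency for a factor divided by its frequency for the tag-only sample.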

For a further assay, the target named is ETV5 (Homo sapiens, UniProt P41161 1-510). The note with it: protein: recombinant; tags: N-terminal GST; dsDNA, one strand shown. The method, boiled down:
as §1

A further assay concerns the target HSF1 (Homo sapiens, UniProt Q00613 1-529). The note with it: protein: recombinant; tags: N-terminal GST; chain copies: 3; dsDNA, one strand shown. The method, boiled down:
as §1

The next assay concerns the target T2, SPIC (Homo sapiens, UniProt Q8N5J4 1-248).
T2 sequence: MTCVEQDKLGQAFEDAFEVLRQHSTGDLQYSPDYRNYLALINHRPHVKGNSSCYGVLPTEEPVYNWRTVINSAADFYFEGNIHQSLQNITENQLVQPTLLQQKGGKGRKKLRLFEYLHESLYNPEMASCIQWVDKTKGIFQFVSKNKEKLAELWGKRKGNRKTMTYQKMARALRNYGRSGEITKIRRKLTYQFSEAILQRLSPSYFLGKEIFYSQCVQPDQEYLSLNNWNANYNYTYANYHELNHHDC
The note with it: protein: recombinant; tags: N-terminal GST; dsDNA, one strand shown. In outline:
as §1

In another assay the target is ELF4 (Homo sapiens, UniProt Q99607 1-663). The note with it: protein: recombinant; tags: N-terminal GST; dsDNA, one strand shown. In outline:
as §1

Another assay deals with T3, ELK4 (Homo sapiens, UniProt P28324-2 1-405).
T3 sequence: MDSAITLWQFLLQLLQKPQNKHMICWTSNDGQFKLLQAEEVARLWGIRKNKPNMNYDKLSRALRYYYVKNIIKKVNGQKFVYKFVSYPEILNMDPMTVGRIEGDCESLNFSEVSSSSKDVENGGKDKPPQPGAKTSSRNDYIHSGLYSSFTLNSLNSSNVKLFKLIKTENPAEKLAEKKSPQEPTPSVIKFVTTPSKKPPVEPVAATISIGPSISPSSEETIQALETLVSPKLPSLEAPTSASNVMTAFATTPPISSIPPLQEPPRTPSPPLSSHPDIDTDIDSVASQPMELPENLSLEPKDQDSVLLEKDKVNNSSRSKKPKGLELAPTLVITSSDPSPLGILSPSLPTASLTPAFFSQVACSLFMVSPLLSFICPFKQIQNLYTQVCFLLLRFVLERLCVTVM
The note with it: protein: recombinant; tags: N-terminal GST; dsDNA, one strand shown. In outline: as §1

The next assay concerns the target T4, ETV2 (Homo sapiens, UniProt O00321 1-342).
T4 sequence: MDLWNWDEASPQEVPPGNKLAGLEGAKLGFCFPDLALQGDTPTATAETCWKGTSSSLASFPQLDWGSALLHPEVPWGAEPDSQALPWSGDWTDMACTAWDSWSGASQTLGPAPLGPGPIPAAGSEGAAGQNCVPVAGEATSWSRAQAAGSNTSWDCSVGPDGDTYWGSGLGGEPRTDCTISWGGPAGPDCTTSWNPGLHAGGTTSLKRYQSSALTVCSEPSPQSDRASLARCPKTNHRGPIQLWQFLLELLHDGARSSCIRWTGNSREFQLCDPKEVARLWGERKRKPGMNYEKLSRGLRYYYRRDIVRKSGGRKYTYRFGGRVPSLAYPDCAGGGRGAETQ
The note with it: protein: recombinant; tags: N-terminal GST; dsDNA, one strand shown. The method, boiled down: as §1

The target in the next assay is T5, ELF3 (Homo sapiens, UniProt P78545 1-371).
T5 sequence: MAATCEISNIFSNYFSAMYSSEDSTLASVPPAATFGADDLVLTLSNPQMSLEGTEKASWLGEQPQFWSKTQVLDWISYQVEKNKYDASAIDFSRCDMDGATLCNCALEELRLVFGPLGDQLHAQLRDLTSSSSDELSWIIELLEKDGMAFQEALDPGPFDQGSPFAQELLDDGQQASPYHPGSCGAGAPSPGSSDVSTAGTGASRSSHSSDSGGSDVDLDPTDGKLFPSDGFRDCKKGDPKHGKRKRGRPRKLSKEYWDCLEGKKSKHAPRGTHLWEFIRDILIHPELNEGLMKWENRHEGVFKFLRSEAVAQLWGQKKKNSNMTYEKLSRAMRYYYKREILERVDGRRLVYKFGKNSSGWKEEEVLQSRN
The note with it: protein: recombinant; tags: N-terminal GST; dsDNA, one strand shown. In outline:
as §1

Another assay deals with CRX (Homo sapiens, UniProt O43186 1-299). The note with it: protein: recombinant; tags: N-terminal GST; dsDNA, one strand shown. In outline:
as §1

A further assay has as its target ETV1 (Homo sapiens, UniProt P50549 1-477). The note with it: protein: recombinant; tags: N-terminal GST; dsDNA, one strand shown. The method, boiled down: as §1
The target in another assay is T6, ERF (Homo sapiens, UniProt P50548 1-548).
T6 sequence: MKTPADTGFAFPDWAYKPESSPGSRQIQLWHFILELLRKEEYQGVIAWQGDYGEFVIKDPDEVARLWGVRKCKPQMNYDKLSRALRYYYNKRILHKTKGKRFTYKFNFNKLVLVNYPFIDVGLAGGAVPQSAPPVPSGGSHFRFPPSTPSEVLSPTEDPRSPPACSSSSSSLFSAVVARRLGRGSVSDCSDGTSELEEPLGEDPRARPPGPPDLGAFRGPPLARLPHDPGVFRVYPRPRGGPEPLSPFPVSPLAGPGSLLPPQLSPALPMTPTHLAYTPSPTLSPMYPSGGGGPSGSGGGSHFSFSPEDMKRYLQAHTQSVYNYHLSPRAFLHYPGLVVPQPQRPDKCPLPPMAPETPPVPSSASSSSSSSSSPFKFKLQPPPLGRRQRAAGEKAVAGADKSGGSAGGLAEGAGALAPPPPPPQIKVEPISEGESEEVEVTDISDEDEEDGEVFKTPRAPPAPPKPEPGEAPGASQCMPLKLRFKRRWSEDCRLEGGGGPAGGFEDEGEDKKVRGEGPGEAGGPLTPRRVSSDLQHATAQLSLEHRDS
The note with it: protein: recombinant; tags: N-terminal GST; dsDNA, one strand shown. The method, boiled down: as §1

In another assay the target is T7, ETV3L (Homo sapiens, UniProt Q6ZN32 1-361).
T7 sequence: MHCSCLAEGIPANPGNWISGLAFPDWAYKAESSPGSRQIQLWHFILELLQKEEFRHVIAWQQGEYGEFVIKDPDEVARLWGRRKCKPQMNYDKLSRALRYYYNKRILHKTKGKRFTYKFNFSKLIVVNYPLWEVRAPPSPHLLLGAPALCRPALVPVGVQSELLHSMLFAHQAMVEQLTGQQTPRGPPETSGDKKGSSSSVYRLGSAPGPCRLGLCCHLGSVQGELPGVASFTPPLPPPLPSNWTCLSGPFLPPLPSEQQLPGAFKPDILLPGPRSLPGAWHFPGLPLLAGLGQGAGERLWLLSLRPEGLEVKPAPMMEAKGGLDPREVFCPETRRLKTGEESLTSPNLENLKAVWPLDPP
The note with it: protein: recombinant; tags: N-terminal GST; dsDNA, one strand shown. The method, boiled down: as §1

The target of the next assay is T8, ETS2 (Homo sapiens, UniProt P15036 1-469).
T8 sequence: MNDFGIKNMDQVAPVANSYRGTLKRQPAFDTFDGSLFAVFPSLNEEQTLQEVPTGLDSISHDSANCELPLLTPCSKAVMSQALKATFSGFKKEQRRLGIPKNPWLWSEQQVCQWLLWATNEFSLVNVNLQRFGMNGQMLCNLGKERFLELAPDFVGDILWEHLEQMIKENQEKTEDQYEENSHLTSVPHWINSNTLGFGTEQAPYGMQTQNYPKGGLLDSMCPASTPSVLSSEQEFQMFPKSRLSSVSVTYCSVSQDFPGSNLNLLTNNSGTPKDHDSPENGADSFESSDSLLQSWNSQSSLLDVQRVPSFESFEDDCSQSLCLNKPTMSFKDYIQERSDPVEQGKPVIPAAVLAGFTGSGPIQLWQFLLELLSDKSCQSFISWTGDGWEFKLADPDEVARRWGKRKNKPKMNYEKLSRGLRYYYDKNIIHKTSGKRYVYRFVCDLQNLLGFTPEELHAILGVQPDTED
The note with it: protein: recombinant; tags: N-terminal GST; dsDNA, one strand shown. In outline:
as §1

The target in another assay is T9, SPDEF (Homo sapiens, UniProt O95238 1-335).
T9 sequence: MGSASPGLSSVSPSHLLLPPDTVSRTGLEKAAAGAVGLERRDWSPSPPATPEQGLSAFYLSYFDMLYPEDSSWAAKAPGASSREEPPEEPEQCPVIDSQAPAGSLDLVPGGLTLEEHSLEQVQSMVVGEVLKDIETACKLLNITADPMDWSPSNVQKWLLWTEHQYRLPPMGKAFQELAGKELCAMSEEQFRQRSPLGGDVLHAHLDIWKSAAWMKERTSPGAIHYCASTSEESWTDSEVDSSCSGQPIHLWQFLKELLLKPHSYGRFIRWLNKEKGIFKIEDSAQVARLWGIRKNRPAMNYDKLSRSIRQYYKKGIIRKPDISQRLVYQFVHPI
The note with it: protein: recombinant; tags: N-terminal GST; dsDNA, one strand shown. The method, boiled down: as §1

The target in the next assay is T10, ETV7 (Homo sapiens, UniProt Q9Y603 1-341).
T10 sequence: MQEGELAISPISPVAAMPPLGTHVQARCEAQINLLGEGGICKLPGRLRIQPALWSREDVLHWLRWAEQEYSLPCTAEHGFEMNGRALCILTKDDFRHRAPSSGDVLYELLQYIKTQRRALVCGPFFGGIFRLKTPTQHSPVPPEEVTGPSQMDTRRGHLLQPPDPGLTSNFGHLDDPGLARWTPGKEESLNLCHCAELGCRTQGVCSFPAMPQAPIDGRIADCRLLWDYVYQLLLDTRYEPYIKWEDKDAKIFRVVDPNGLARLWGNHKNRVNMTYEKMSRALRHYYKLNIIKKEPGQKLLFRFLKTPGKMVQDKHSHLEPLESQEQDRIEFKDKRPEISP
The note with it: protein: recombinant; tags: N-terminal GST; dsDNA, one strand shown. In outline: as §1

The target in another assay is T11, ELF5 (Homo sapiens, UniProt Q9UKW6-2 1-255).
T11 sequence: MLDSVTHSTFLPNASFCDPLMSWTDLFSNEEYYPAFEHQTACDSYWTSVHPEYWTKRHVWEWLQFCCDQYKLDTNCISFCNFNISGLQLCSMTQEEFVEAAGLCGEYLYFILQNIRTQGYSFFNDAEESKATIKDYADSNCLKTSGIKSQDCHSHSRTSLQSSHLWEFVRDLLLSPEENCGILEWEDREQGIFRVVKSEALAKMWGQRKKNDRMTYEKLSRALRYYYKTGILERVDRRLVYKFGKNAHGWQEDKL
The note with it: protein: recombinant; tags: N-terminal GST; dsDNA, one strand shown. In outline: as §1

Another assay deals with T12, ETV3 (Homo sapiens, UniProt P41162-2 1-143).
T12 sequence: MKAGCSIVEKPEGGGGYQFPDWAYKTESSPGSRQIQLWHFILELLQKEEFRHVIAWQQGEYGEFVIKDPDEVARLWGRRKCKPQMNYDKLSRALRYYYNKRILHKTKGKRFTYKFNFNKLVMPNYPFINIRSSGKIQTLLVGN
The note with it: protein: recombinant; tags: N-terminal GST; dsDNA, one strand shown. The method, boiled down: as §1

The target of a further assay is ETV6 (Homo sapiens, UniProt P41212 1-452). The note with it: protein: recombinant; tags: N-terminal GST; dsDNA, one strand shown. In outline:
as §1

CRX, sequence (O43186 whole entry): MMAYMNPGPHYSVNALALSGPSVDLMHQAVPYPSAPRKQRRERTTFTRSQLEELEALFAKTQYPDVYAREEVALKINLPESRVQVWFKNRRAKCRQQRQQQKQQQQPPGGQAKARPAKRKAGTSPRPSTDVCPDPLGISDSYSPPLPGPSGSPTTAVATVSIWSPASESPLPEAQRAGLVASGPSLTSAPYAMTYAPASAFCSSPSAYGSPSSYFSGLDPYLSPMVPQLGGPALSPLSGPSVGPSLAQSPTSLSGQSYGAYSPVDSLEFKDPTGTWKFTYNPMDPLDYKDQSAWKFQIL
ELF4, sequence (Q99607 whole entry): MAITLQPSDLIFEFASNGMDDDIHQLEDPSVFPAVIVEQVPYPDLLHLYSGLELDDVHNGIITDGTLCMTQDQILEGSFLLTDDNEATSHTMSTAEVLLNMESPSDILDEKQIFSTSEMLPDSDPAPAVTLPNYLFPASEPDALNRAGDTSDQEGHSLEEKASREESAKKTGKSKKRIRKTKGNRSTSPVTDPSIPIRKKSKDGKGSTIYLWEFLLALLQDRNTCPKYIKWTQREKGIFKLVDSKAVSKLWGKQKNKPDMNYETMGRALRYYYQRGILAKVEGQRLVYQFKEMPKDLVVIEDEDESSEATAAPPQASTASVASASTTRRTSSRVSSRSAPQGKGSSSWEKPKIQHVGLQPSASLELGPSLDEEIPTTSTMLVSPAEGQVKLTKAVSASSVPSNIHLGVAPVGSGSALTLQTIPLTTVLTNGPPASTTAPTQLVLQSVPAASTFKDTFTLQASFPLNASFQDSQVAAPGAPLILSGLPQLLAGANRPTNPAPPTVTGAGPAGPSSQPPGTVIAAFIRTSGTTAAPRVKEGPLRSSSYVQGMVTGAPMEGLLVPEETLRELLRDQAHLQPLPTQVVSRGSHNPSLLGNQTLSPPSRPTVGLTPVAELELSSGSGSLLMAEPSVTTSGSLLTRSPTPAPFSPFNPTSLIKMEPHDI
HSF1, sequence (Q00613 whole entry): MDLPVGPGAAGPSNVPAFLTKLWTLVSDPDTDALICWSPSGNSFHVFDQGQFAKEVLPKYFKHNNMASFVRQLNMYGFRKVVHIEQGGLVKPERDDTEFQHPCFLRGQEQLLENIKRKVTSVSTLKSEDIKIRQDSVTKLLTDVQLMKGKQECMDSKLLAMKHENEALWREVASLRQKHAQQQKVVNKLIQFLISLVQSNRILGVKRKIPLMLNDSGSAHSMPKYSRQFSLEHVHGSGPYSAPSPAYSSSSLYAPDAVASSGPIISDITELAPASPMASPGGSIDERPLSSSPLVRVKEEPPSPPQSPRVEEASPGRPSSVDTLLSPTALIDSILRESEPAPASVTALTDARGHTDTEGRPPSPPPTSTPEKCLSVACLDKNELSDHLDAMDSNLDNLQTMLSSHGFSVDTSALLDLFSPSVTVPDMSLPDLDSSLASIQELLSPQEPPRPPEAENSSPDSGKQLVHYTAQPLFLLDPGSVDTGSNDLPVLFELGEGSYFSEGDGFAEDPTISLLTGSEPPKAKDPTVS
ETV1, sequence (P50549 whole entry): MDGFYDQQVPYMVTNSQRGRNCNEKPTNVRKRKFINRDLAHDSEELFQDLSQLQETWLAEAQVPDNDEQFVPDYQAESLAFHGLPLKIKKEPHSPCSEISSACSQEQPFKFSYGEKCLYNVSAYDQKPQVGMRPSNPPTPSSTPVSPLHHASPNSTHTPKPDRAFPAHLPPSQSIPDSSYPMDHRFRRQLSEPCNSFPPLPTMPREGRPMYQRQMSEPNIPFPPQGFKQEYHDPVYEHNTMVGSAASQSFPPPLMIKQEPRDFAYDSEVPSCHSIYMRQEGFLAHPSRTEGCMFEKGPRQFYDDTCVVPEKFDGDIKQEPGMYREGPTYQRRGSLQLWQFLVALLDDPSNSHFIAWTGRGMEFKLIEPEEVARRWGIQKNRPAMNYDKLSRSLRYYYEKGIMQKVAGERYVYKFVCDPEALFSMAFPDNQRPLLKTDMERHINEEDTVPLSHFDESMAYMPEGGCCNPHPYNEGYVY
ETV5, sequence (P41161 whole entry): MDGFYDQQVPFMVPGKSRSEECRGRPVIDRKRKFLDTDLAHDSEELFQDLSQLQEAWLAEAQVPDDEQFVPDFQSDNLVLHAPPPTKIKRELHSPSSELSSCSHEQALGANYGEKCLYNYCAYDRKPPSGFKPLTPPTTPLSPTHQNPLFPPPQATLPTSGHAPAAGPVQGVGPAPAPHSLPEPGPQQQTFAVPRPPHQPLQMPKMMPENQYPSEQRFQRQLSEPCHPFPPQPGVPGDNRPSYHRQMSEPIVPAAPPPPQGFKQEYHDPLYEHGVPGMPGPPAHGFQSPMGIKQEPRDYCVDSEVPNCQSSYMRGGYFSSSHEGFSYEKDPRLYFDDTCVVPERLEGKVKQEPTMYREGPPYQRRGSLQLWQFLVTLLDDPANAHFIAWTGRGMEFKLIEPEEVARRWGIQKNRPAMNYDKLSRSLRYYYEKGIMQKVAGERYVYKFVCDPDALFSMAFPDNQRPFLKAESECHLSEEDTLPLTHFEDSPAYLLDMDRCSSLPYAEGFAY
ETV6, sequence (P41212 whole entry): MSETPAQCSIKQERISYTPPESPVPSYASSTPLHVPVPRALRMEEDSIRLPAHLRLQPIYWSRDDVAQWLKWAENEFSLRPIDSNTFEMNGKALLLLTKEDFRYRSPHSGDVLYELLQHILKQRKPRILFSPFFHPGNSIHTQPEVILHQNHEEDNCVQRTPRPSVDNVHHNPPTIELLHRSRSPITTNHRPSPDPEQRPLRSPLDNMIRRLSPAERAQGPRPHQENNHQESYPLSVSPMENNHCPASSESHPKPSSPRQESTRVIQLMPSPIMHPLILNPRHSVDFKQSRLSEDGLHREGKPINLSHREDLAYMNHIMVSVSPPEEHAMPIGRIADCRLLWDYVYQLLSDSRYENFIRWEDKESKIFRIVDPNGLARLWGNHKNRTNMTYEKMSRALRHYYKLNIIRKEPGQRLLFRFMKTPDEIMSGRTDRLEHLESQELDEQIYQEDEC

For CTGCTG, the binding signal was 1.25 fold enrichment (6-mer frequency, TF over GST control) in the assay with FEV; 1.25 fold enrichment (6-mer frequency, TF over GST control) in the assay with ETV5; 1.09 fold enrichment (6-mer frequency, TF over GST control) with HSF1; 1.47 fold enrichment (6-mer frequency, TF over GST control) with SPIC; 1.25 fold enrichment (6-mer frequency, TF over GST control) in the assay with ELF4; 1.27 fold enrichment (6-mer frequency, TF over GST control) with ELK4. Further, the binding signal with ETV2 is 1.05 fold enrichment (6-mer frequency, TF over GST control); with ELF3, 1.13 fold enrichment (6-mer frequency, TF over GST control); with CRX, 1.01 fold enrichment (6-mer frequency, TF over GST control); with ETV1 it was 1.17 fold enrichment (6-mer frequency, TF over GST control); with ERF, 1.08 fold enrichment (6-mer frequency, TF over GST control); in the assay with ETV3L it was 1.3 fold enrichment (6-mer frequency, TF over GST control). The binding signal with ETS2 was 1.36 fold enrichment (6-mer frequency, TF over GST control); with SPDEF, 1.26 fold enrichment (6-mer frequency, TF over GST control); with ETV7, 1.13 fold enrichment (6-mer frequency, TF over GST control); with ELF5, 1.27 fold enrichment (6-mer frequency, TF over GST control); in the assay with ETV3, 1.27 fold enrichment (6-mer frequency, TF over GST control); with ETV6, 1.22 fold enrichment (6-mer frequency, TF over GST control).
